NPSR antagonist = neuropeptide S receptor (human) antagonism, cAMP; Q6W5P4; 220,000 tested, 1% active; CHO-NPSR cells, cAMP TR-FRET, antagonist mode; AID 1461; Potency, µM (top dose mostly 38.3 µM), without a hit: at the top dose activity change, negative = inhibition, most hits filed as inhibitors; also: potency is read from the fitted curve at half-maximal effect; nearly all actives have a fitted effect of over 50% in size
Sfp PPTase inh = blocks B. subtilis Sfp PPTase activity; Q9F4F7; Biochemical Sfp PPTase activity, qHTS; Potency, µM, for the others: largest response in the series, negative = inhibition, most hits filed as inhibitors; 310,000 tested, 3.5% active;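 also: the enzyme is Sfp with the accession as filed and its product quenches rhodamine fluorescence; potency is read from the fitted curve at half-maximal effect; 0% = enzyme reaction without inhibitor and -100% = no enzyme wells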
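Reaction rates are the 30-min fluorescence difference (ex 525, em 598 nm) in wells containing 15 nM Sfp, 5 uM rhodamine-CoA and 12.5 uM BHQ-2-YbbR at pH 7.6 with 10 mM MgCl2.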
GoLoco inh red = RGS12 GoLoco-Gai1 interaction inhibition. Gai1:RGS12 GoLoco peptide FP, rhodamine, 10 min. AID 880. 230,000 tested, 0.44% active. P63096. Potency, µM (titrated, usually from 61.6 µM), for inactives: at the highest dose activity, negative = inhibition, hits mostly inhibitors; active = well fitted inhibition curve with a large enough effect, not every such curve was filed as active; inactive = no such curve, though single readings can be large or run the other way; also: potency is read from the fitted curve at half-maximal effect; nearly all actives have a fitted effect of over 30% in size
Coupling enz = coupling enzyme interference in Giardia aldolase counter-screen. coupling enzyme system counterscreen, AmpLite Red fluorescence. activity change, negative = inhibition, % at 58.2 µM, hits read low. 290,000 tested, 0.67% active; in the data active = activity change below about -30%
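Counterscreen of the coupled detection system alone, without aldolase: glyceraldehyde-3-phosphate coupling enzymes plus AmpLite Red readout. Compounds at 57.5 uM final, 10 min RT preincubation, 20 min RT reaction, fluorescence 525/598 nm.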
KDM4E inh = blocks human JMJD2E demethylase activity; AID 2147; 230,000 tested, 1.6% active; JMJD2E catalytic domain, FDH-coupled NADH fluorescence (FDH is formaldehyde dehydrogenase); Potency, µM (highest dose often 57.1 µM), for inactives: at the top dose activity change, negative = inhibition, most hits filed as inhibitors; active = well fitted inhibition curve with a large enough effect, not every such curve was filed as active; inconclusive = small, poorly fitted or top-dose-only effect, or another doubt; inactive = no such curve, though single readings can be large or run the other way;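 also: potency is read from the fitted curve at half-maximal effect; 0% = wells with enzyme and -100% = buffer wells without enzyme; nearly all actives have a fitted effect of over 50% in size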
ALDH1A1 block = blocks purified human ALDH1A1 activity; P00352; Potency, µM (series often up to 75.3 µM), for the others: at the top dose activity, negative = inhibition, actives largely listed as inhibitors; 220,000 tested, 7.3% active; AID 1030; Purified ALDH1A1, NADH fluorescence, propionaldehyde substrate; active = well fitted inhibition curve with a large enough effect, not every such curve was filed as active; inconclusive = small, poorly fitted or top-dose-only effect, or another doubt; inactive = no such curve, though single readings can be large or run the other way;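 also: potency is read from the fitted curve at half-maximal effect; plate controls were no enzyme wells and a reference inhibitor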
Target sequence (P00352 whole entry, looked up): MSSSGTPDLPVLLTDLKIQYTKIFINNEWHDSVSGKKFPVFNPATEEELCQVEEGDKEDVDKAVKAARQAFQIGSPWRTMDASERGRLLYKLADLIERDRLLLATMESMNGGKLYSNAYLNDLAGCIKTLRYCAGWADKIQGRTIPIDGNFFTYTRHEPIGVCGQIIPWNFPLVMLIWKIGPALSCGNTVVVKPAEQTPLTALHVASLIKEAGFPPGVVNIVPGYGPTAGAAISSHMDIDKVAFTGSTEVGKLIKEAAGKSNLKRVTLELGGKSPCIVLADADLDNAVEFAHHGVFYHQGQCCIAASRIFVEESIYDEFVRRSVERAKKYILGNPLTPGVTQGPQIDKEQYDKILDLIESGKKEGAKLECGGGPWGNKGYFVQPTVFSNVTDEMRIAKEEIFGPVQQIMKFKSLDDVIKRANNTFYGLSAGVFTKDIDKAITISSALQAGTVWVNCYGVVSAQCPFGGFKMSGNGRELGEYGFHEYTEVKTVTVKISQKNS
* hit, by the source's call; u = inconclusive; x = no result shown; [ ] = remark or other dose. Most compounds without a hit are left out; they make up all but 8.5% or so of the library. Unless noted, calls follow the shape of the dose curve; as a rule, active = well fitted curve in the direction sought with a large enough effect; inconclusive = small, poorly fitted or top-dose-only effect, or another doubt; inactive = no such curve, though single readings can be large; an effect the other way counts as inactive or inconclusive. Unless noted, % is scaled to controls: 0 for no effect and ±100 for the full control effect.

SMILES | NPSR antagonist | Sfp PPTase inh | GoLoco inh red | Coupling enz | KDM4E inh | ALDH1A1 block
Cc1noc(C)c1COc1ccccc1C(=O)NC1CCC(C)CC1 (stereo unspecified) | x | 14.2% | x | x | x | x
CCOc1ccc2oc(C(=O)N3CC(C)OC(C)C3)c(C)c2c1 (stereo unspecified) | x | 14.3% | x | x | x | x
CNC(=O)C1CC(=O)N(CCc2ccc(OC)c(OC)c2)C(=Nc2ccc(F)cc2)S1 (stereo unspecified) | -12.4% | 5.3% | 0.9% | 8.0 | u | 10.1%
COc1cccc(-c2csc(N3CCN(C(=S)Nc4ccc(Cl)cc4)CC3)n2)c1 | -16.0%[46.1 µM] | 44.7µM* | 29.4% | 1.2 | -5.5% | 0.0891µM*
CCc1ccccc1NC(=O)C1CCN(c2cnccn2)CC1 | x | 2.1% | x | -1.1 | x | x
CCC(C)(C)NC(=O)C(c1cccn1C)N(C(=O)Cn1nnc2ccccc21)c1ccc(OC)cc1OC (stereo unspecified) | -19.6%[46.1 µM] | 16.1% | 3.9% | -1.9 | -2.0% | 11.2µM*
COc1cc(C(=S)N2CCC(C)CC2)ccc1O | -3.8%[46.1 µM] | 44.7µM* | -13.7% | 2.7 | -24.5% | 10µM*
O=C(O)CCCCCNC(=O)/C=C/c1ccco1 | -7.0% | 14.4% | 10.0% | 1.9 | -1.8% | 1.7%
COc1ccc2nc(-c3ccc(N(C)C)cc3)sc2c1 | x | -26.2% | x | -2.2 | x | x
N/C(=N\OC(=O)CCC1CCCC1)c1cccc([N+](=O)[O-])c1 | 3.8%[46.1 µM] | 9.6% | x | -2.2 | 0.8% | -2.3%
CC(/C=N/NC(=O)c1ccco1)=C\c1ccccc1 | -31.7% | 11.0% | -3.4% | 0.7 | -6.2% | -8.9%
CCOc1cc(CNCCSc2nnnn2C)cc(Br)c1OCc1ccc(F)cc1 | -1.8% | u | 7.9% | 1.0 | -7.6% | 0.3%
c1ccc(OCc2nn3c(-c4cccnc4)nnc3s2)cc1 | -13.4%[7.67 µM] | -12.3% | 1.4% | 2.6 | u | -14.7%
COc1ccc(-c2c(C)nn3c(NC4CCCC4)cc(C)nc23)cc1OC | x | -14.4% | x | -5.7 | x | x
CN(C)S(=O)(=O)c1ccc(C(=O)NCCN2C(=O)S/C(=C\c3cccnc3)C2=O)cc1 | 1.6% | 39.8µM* | 42.9% | -11.0 | 1.3% | -8.9%
CC(C)N(Cc1ccccc1)C(=S)Nc1ccccc1F | 29.0% | 2.4% | 6.7% | 1.6 | -1.5% | -12.3%
FC(F)(F)c1cccc(NCc2cn3cccnc3n2)c1 | -3.7%[46.1 µM] | 7.7% | 18.3% | -51.6* | -11.6% | -7.1%
Cc1occc1C(=O)N1CCCC(N2CCN(c3cccc(Cl)c3)CC2)C1 (stereo unspecified) | x | -3.8% | x | x | x | x
O=C(CCNS(=O)(=O)c1cccc2nonc12)Nc1ccc(Cl)cc1 | x | 8.5% | x | 0.0 | x | x
C#CCNC(=O)C1=C[C@H](c2cn(C(C)=O)c3ccccc23)C[C@H](OCc2ccc(CO)cc2)O1 | 35.3% | -4.0% | 9.8% | -3.5 | u | u
COc1ccc(Br)cc1CNC(=O)Nc1cccs1 | -13.4%[46.1 µM] | 50.1µM* | 14.7% | 0.1 | -7.6% | u
Nc1cc(-c2ccco2)no1 | -9.2%[46.1 µM] | u | 11.4% | -19.0 | u | 4.47µM*
CCOc1ccc(C(=O)Nc2c(C(=O)N3CCC(N4CCCCC4)CC3)oc3ccccc23)cc1 | x | 14.9% | x | x | x | x
Cc1cc([N+](=O)[O-])cc2c1NCC1CC=CC21 (stereo unspecified) | 5.3% | 4.7% | 5.4% | -8.3 | 3.9% | u
CC1=CN2C(=N)/C(=C/c3cn(CCCOc4ccccc4C)c4ccccc34)C(=O)N=C2S1 | -27.6% | -2.9% | 17.5% | 0.8 | 0.3% | u
COC(=O)c1sccc1-c1ccc(/C=N/OC(=O)c2ccccc2)o1 | u | 50.1µM* | 10.5% | -0.9 | u | u
COc1ccccc1-c1noc(CCC(=O)Nc2cccc(C)c2)n1 | -4.9%[46.1 µM] | u | -2.2% | 2.0 | 3.9% | 1.2%
O=C(O)Cn1c2c(c3ccccc31)CSc1ccc(Cl)cc1-2 | x | 20µM* | x | 9.3 | x | x
CC(C)(C)c1ccc(S(=O)(=O)NNC(=O)C2CCN(Cc3cccc(F)c3)CC2)cc1 | -17.6% | 8.5% | 6.8% | 0.4 | -6.5% | 2.24µM*

Screening results as filed in PubChem BioAssay.
